Laboratory results: PubChem BioAssay (Tox21)
The source made the active and inactive calls. Unless noted, the call rests on the fitted dose curve; in most records, active means well fitted curve in the direction sought with a large enough effect in the repeat runs; inconclusive means weak or mixed curves; inactive means no such curve, though single readings can be large; an effect the other way counts as inactive or inconclusive.

Tests used:
[1] = qHTS assay for identifying genotoxic compounds that show differential cytotoxicity against isogenic chicken DT40 cell lines with known DNA damage response pathways - wild type cell line (AID 743012); further: nearly all actives have a fitted effect of over 60% in size; further: potency means the concentration at half of the fitted maximal effect
Method in brief: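 Using parental DT40 (300 cells/well), compounds delivered in DMSO incubate 40 h at 37 C/5% CO2. CellTiter-Glo reagent then stands 30 min at room temperature, and luminescence gives cell viability.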

[2] = qHTS assay for identifying genotoxic compounds that show differential cytotoxicity against isogenic chicken DT40 cell lines with known DNA damage response pathways - Rev3 mutant cell line (AID 743014); further: nearly all actives have a fitted effect of over 55% in size; further: potency means the concentration at half of the fitted maximal effect
[3] = qHTS assay for identifying genotoxic compounds that show differential cytotoxicity against isogenic chicken DT40 cell lines with known DNA damage response pathways - Rad54/Ku70 mutant cell line (AID 743015); further: nearly all actives have a fitted effect of over 60% in size; further: potency means the concentration at half of the fitted maximal effect
[4] = qHTS assay to identify small molecule antagonists of the thyroid receptor (TR) signaling pathway - cell viability counter screen (AID 743064); further: nearly all actives have a fitted effect of over 50% in size; further: potency means the concentration at half of the fitted maximal effect
Method in brief: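 In rat pituitary GH3.TRE-Luc reporter cells co-exposed to compound and 1 nM T3 for 23.5 h, cytotoxicity was assessed with CellTiter-Fluor in the same wells, read by fluorescence.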

[5] = qHTS assay to identify small molecule antagonists of the thyroid receptor (TR) signaling pathway (AID 743065); further: nearly all actives have a fitted effect of over 55% in size; further: potency means the concentration at half of the fitted maximal effect
Method in brief: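 Antagonism measured as loss of luciferase signal in GH3 cells stably carrying a TRE-luciferase reporter, co-treated with compound and T3 (1 nM final) for 23.5 h at 37 C. Viability was read in the same well by CellTiter-Fluor.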

[6] = qHTS assay to identify small molecule antagonists of the estrogen receptor alpha (ER-alpha) signaling pathway - cell viability counter screen (AID 743074; calls by dose curve;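 further: HEK293 cells carrying ER-alpha-UAS-bla reporter stimulated with 17beta-estradiol; nearly all actives have a fitted effect of over 45% in size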; further: potency means the concentration at half of the fitted maximal effect)
[7] = target: Estrogen receptor (Homo sapiens) (UniProt P03372); assay: qHTS assay to identify small molecule agonists of the estrogen receptor alpha (ER-alpha) signaling pathway (AID 743075; calls by dose curve;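 further: HEK293 GripTite cells with ER-alpha and UAS-driven beta-lactamase reporter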; further: potency means the concentration at half of the fitted maximal effect)
Estrogen receptor (Homo sapiens), sequence (P03372 whole entry, looked up): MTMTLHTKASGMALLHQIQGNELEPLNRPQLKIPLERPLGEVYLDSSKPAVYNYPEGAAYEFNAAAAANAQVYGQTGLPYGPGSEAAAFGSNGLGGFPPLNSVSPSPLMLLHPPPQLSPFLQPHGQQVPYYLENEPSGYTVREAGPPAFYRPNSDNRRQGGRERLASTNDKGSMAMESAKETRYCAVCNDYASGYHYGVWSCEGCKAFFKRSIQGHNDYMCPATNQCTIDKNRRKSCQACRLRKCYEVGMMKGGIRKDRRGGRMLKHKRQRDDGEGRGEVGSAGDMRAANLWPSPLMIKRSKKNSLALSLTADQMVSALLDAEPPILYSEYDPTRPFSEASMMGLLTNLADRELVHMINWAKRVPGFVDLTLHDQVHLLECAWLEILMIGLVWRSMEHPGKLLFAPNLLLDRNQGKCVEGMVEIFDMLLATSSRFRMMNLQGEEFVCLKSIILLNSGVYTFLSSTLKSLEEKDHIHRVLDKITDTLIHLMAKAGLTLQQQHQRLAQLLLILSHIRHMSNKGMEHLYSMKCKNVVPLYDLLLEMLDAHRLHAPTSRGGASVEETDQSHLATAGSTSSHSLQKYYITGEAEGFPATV

[8] = qHTS assay to identify small molecule antagonists of the estrogen receptor alpha (ER-alpha) signaling pathway using the BG1 cell line - cell viability counter screen (AID 743081);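 further: compound given together with 17beta-estradiol as the ER stimulus; nearly all actives have a fitted effect of over 45% in size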; further: potency means the concentration at half of the fitted maximal effect
Aromatase (Homo sapiens) = Aromatase (Homo sapiens) (UniProt P11511); assay: qHTS assay to identify aromatase inhibitors (AID 743083); further: nearly all actives have a fitted effect of over 55% in size
Aromatase (Homo sapiens), sequence (P11511 whole entry, looked up): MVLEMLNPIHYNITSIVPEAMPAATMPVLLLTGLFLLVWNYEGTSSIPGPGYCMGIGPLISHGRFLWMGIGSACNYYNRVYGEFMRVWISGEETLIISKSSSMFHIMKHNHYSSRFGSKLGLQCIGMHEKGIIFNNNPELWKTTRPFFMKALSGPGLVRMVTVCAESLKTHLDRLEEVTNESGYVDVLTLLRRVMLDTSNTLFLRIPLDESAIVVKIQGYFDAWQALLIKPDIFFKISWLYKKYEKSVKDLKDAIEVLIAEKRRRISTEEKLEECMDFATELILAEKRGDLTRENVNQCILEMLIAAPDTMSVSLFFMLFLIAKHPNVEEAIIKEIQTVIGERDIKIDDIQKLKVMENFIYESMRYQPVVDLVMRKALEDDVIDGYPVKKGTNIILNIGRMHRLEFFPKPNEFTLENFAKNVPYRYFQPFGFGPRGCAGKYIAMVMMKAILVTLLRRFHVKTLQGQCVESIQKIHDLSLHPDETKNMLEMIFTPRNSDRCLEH

[9] = target: Estrogen receptor (Homo sapiens) (UniProt P03372); assay: qHTS assay to identify small molecule agonists of the estrogen receptor alpha (ER-alpha) signaling pathway using the BG1 cell line (AID 743079); conditions: BG1Luc4E2 cells, ERE-luciferase agonist, 22 h; activation: at 70.3 µM (top of the series); further: nearly all actives have a fitted effect of over 20% in size; further: potency means the concentration at half of the fitted maximal effect
[10] = qHTS assay to identify small molecule antagonists of the estrogen receptor alpha (ER-alpha) signaling pathway using the BG1 cell line (AID 743080; calls by dose curve;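 further: BG1 cells stimulated with 17beta-estradiol alongside compound; nearly all actives have a fitted effect of over 25% in size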)
Method in brief: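 Luminescence from a 4×ERE-luciferase reporter in BG1-Luc-4E2 cells served as read-out. Cells, pre-cultured 5 days in stripped-serum phenol-red-free medium, were exposed to compound with 17beta-estradiol co-stimulation for 21.5 h at 37 C.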

[11] = qHTS assay to identify small molecule antagonists of the androgen receptor (AR) signaling pathway - cell viability counter screen (AID 743033; further: nearly all actives have a fitted effect of over 45% in size; further: potency means the concentration at half of the fitted maximal effect)
[12] = target: Androgen receptor (Homo sapiens) (UniProt P10275); assay: qHTS assay to identify small molecule antagonists of the androgen receptor (AR) signaling pathway (AID 743035; active means well fitted inhibition curve with a large enough effect in the signal ratio in the repeat runs, not every such curve was filed as active; inconclusive means weak or mixed curves, or effect the other way; inactive means no such curve, though single readings can be large or run the other way; the % refers to the signal ratio; further: potency means the concentration at half of the fitted maximal effect)
Androgen receptor (Homo sapiens), sequence (P10275 whole entry, looked up): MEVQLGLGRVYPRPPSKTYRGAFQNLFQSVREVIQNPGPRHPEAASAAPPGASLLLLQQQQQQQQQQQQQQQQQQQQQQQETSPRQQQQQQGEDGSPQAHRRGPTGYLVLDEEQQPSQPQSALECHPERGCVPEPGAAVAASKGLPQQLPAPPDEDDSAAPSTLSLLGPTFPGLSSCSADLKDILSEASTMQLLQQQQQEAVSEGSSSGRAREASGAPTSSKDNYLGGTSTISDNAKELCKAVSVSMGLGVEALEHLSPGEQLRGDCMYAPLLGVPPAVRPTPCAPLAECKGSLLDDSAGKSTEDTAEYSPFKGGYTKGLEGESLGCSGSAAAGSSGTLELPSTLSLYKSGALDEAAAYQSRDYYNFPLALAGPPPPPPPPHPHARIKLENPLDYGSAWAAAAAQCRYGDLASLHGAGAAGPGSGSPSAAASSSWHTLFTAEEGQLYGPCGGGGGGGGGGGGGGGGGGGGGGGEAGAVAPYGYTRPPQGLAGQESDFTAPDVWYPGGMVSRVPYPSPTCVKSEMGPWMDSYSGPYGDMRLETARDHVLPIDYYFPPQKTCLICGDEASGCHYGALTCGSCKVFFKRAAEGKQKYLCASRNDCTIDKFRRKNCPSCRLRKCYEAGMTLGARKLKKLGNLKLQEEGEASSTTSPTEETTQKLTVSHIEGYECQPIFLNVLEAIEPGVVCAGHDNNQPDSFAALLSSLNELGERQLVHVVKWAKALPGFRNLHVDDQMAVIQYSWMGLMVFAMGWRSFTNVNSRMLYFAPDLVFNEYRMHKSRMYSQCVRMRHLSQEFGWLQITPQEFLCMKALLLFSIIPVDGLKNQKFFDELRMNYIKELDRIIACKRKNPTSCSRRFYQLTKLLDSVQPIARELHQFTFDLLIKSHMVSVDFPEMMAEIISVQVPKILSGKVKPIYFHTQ
Method in brief: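 Using qHTS, AR-UAS-bla GripTite HEK293 cells received compound, then R1881, and were cultured 16 h at 37C/5% CO2 before a 2 h room-temperature LiveBLAzer B/G FRET substrate step and fluorescence measurement.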

[13] = target: Androgen receptor (Homo sapiens) (UniProt P10275); assay: qHTS assay to identify small molecule agonists of the androgen receptor (AR) signaling pathway using the MDA cell line (AID 743040; further: nearly all actives have a fitted effect of over 20% in size; further: potency means the concentration at half of the fitted maximal effect)
Method in brief: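 Cells plated, 5 h at 37C/0% CO2; compound or DMSO pinned; 16 h at 37C; ONE-Glo added; luminescence measured after 30 min at room temperature. Reporter line: MDA-kb2 with MMTV-luciferase responsive to AR and GR.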

[14] = qHTS assay to identify small molecule antagonists of the androgen receptor (AR) signaling pathway using the MDA cell line - cell viability counter screen (AID 743041; further: nearly all actives have a fitted effect of over 45% in size)
Method in brief: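 Cells were plated at 3,000 per well and left 5 h. Compounds in DMSO were then pinned in, followed by R1881. After 16 h at 37C, CellTiter-Fluor fluorescence gave viability.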

[15] = target: Androgen receptor (Homo sapiens) (UniProt P10275); assay: qHTS assay to identify small molecule agonists of the androgen receptor (AR) signaling pathway (AID 743036; active means well fitted activation curve with a large enough effect in the signal ratio in the repeat runs, with a control signal flat, not every such curve was filed as active; inconclusive means weak or mixed curves, or effect the other way; inactive means no such curve, though single readings can be large or run the other way; the % refers to the signal ratio; further: potency means the concentration at half of the fitted maximal effect)
Method in brief: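 Cell-based FRET reporter assay: HEK293 line with a UAS-beta-lactamase construct, compounds added in DMSO, 16 h exposure at 37C, then 2 h substrate step at room temperature and fluorescence intensity read.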

[16] = target: Androgen receptor (Homo sapiens) (UniProt P10275); assay: qHTS assay to identify small molecule antagonists of the androgen receptor (AR) signaling pathway using the MDA cell line (AID 743042; further: nearly all actives have a fitted effect of over 55% in size)
Method in brief: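 Antagonist mode: compounds plus R1881 agonist added to MDA-kb2 AR-luc cells, incubated 16 h at 37C. Luciferase reporter luminescence quantified, with multiplexed CellTiter-Fluor readout for cell viability.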

[17] = tested on: thyroid hormone receptor (rat, GH3 cells); assay: qHTS assay to identify small molecule agonists of the thyroid receptor (TR) signaling pathway (AID 743066; calls by dose curve)
[18] = target: Estrogen receptor (Homo sapiens) (UniProt P03372); assay: qHTS assay to identify small molecule antagonists of the estrogen receptor alpha (ER-alpha) signaling pathway (AID 743069; active means well fitted curve in the direction sought with a large enough effect in the signal ratio in the repeat runs, not every such curve was filed as active; inconclusive means weak or mixed curves, or effect the other way; inactive means no such curve, though single readings can be large or run the other way; the % refers to the signal ratio; further: potency means the concentration at half of the fitted maximal effect)
Method in brief: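 ER-alpha-UAS-bla GripTite HEK293 line; 2% charcoal-stripped FBS overnight; plated, 4 hr 37C/5% CO2; cpd in DMSO + 17beta-estradiol, 18 hr 37C; LiveBLAzer B/G FRET substrate 2 hr RT; fluorescence intensity.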
On the % scale 0 is the no-effect control and ±100 the full control effect.

CC[C@@H](C(=O)O)[C@@H]1O[C@@H]([C@@H](C)[C@H](O)[C@H](C)C(=O)[C@H](CC)[C@H]2O[C@]3(C=C[C@@H](O)[C@]4(CC[C@@](C)([C@H]5CC[C@](O)(CC)[C@H](C)O5)O4)O3)[C@H](C)C[C@@H]2C)[C@@H](C)C[C@@H]1C
active: Potency [1] 0.237 µM | Potency [2] 0.168 µM | Potency [3] 0.237 µM | Potency [4] 0.15 µM | Potency [5] 0.0944 µM | Potency [6] 0.151 µM | Potency [8] 6.68 µM
inactive: Potency [7] | Potency (Aromatase (Homo sapiens))

COc1ccc2c(c1)OC(C)(C)C(c1ccccc1)C2c1ccc(OCCN2CCCC2)cc1 (stereo not drawn)
active: Potency [1] 3.76 µM | Potency [2] 5.31 µM | Potency [3] 5.96 µM | Potency [4] 10.6 µM | Potency [5] 9.44 µM
inactive: Potency [9] | Potency [10] | Potency [8]

CC[C@@H](C(=O)[C@@H](C)[C@@H](O)[C@H](C)[C@@H]1O[C@@H]([C@@H](CC)C(=O)O)CC[C@@H]1C)[C@H]1O[C@]2(C=C[C@@H](O)[C@]3(CC[C@@](C)([C@H]4CC[C@](O)(CC)[C@H](C)O4)O3)O2)[C@H](C)C[C@@H]1C
inactive: Potency (Aromatase (Homo sapiens))
active: Potency [1] 1.5 µM | Potency [2] 0.944 µM | Potency [3] 1.19 µM | Potency [11] 1.51 µM | Potency [5] 0.668 µM

CCN(CC)CCOc1ccc(-c2nc3cc(Cl)ccc3s2)cc1
inactive: Potency [6] | Potency [7] | Potency [8] | Potency (Aromatase (Homo sapiens))
active: Potency [1] 0.944 µM | Potency [2] 1.06 µM | Potency [3] 1.06 µM | Potency [11] 23.9 µM | Potency [5] 6.68 µM

O=C1CSC2(CCN(CCCN3c4ccccc4Sc4ccc(Cl)cc43)CC2)N1
inactive: Potency [13] | Potency [14] | Potency [7]
active: Potency [1] 5.96 µM | Potency [2] 7.5 µM | Potency [3] 8.41 µM | Potency [12] 21.3 µM | Potency [4] 10.6 µM | Potency [5] 10.6 µM

CCCCCCCCCCCCCCCC(=O)OC[C@@H](COP(=O)([O-])OCC[N+](C)(C)C)OC(=O)CCCCCCCCCCCCCCC
inactive: Potency [1] | Potency [3] | Potency [11] | Potency [12] | Potency [15] | Potency [13] | Potency [16] | Potency [4] | Potency [5] | Potency [17] | Potency [18] | Potency [7] | Potency [10] | Potency [8] | Potency (Aromatase (Homo sapiens))
active: Potency [9] 29.8 µM

CCCC1([C@H](O)C/C=C/[C@H]2[C@H](O)CC(=O)[C@@H]2CCCCCCC(=O)OC)CCC1
active: Potency [1] 11.9 µM | Potency [2] 23.7 µM | Potency [11] 16.9 µM | Potency [4] 29.8 µM | Potency [5] 26.6 µM
inactive: Potency [13] | Potency [16] | Potency [6] | Potency [9] | Potency [10] | Potency [8]

COc1cc([C@@H]2c3cc4c(cc3C(O[C@@H]3O[C@@H]5COC(c6cccs6)O[C@H]5[C@H](O)[C@H]3O)C3COC(=O)[C@@H]32)OCO4)cc(OC)c1O (stereo partly drawn)
active: Potency [1] 0.0119 µM | Potency [2] 0.0119 µM | Potency [3] 0.0011 µM | Potency [11] 0.301 µM | Potency [4] 2.37 µM | Potency [5] 0.531 µM | Potency [18] 6.74 µM [inconclusive]
inactive: Potency [14] | Potency [17] | Potency [6] | Potency [7]

CO[C@H]1C[C@@H]2CC[C@@H](C)[C@@](O)(O2)C(=O)C(=O)N2CCCC[C@H]2C(=O)O[C@H]([C@H](C)C[C@@H]2CC[C@@H](OC(=O)C(C)(CO)CO)[C@H](OC)C2)CC(=O)[C@H](C)/C=C(\C)[C@@H](O)[C@@H](OC)C(=O)[C@H](C)C[C@H](C)/C=C/C=C/C=C/1C
inactive: Potency [1] | Potency [3] | Potency [11] | Potency [14] | Potency [18] | Potency [6] | Potency [7] | Potency [10] | Potency [8] | Potency (Aromatase (Homo sapiens))
active: Potency [9] 23.7 µM

CCC(=O)O[C@H]1CC[C@H]2[C@@H]3CCc4cc(O)ccc4[C@H]3CC[C@]12C
active: Potency [1] 23.7 µM | Potency [3] 23.7 µM | Potency [15] 3.01 µM | Potency [13] 4.73 µM | Potency [5] 26.6 µM | Potency [7] 0.0013 µM [inconclusive] | activation [9] 52.2%
inactive: Potency [11] | Potency [14] | Potency [16] | Potency [6] | Potency [10] | Potency [8] | Potency (Aromatase (Homo sapiens))

Cc1nnc(C(C)C)n1C1C[C@H]2CC[C@@H](C1)N2CC[C@H](NC(=O)C1CCC(F)(F)CC1)c1ccccc1 (stereo partly drawn)
inactive: Potency [1] | Potency [2] | Potency [3] | Potency [11] | Potency [14] | Potency [4] | Potency [5] | Potency [17] | Potency [18] | Potency [6] | Potency [7] | Potency [9] | Potency [10] | Potency (Aromatase (Homo sapiens))
